Bioassay records from PubChem BioAssay.
Compounds with a hit are over-represented: about 4% of the library has one in this group of screens.
BoNT-A LC inh2 = BoNT/A light chain protease inhibitors, primary screen, biochemical, flow cytometry, MLPCN library | Botulinum neurotoxin type A light chain protease (Clostridium botulinum A str. ATCC 3502) | multiplex microsphere protease substrate cleavage | inhibition, % at 10 µM | actives 0.17% (n = 360,000) | AID 588499, 2011; also: plate controls were buffer without enzyme for full effect and enzyme alone for no effect
VHR inh abs = VHR1 phosphatase inhibitors, primary screen, biochemical, absorbance, uHTS; Dual specificity protein phosphatase 3 (Homo sapiens), P51452; recombinant VHR phosphatase, pNPP absorbance; inhibition, % at 13.3 µM; actives 0.52% (n = 290,000); in the data active = inhibition above about 50%
Target sequence (P51452 whole entry, looked up): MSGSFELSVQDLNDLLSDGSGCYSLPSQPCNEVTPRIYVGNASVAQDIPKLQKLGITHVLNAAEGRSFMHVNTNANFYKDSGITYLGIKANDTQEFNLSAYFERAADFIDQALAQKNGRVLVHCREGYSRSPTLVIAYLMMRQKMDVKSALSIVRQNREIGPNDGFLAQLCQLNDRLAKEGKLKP
BoNT-F LC inh = BoNT/F light chain protease inhibitors, primary screen, biochemical, flow cytometry, MLPCN library; inhibition, % at 10 µM; actives 0.22% (n = 360,000); Multiplex microsphere protease cleavage assay; AID 588497, 2011; in the data active = inhibition above about 35%, passing the limit was not always enough; inconclusive = no clear call, values can overlap the other calls; also: plate controls were buffer without enzyme for full effect and enzyme alone for no effect
MazF activator = activators of E. coli MazEF toxin-antitoxin RNase, primary screen, biochemical, fluorescence, uHTS; actives 0.32% (n = 350,000); FAM/BHQ RNA-DNA oligo cleavage fluorescence, 5 h; activation, % at 20 µM; AID 504720, 2011; in the data active = activation above about 50%
Target sequence (P0AE70 whole entry, looked up): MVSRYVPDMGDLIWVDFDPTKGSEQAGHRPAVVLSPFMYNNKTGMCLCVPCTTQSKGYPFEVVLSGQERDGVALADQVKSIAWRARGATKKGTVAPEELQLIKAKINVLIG
Anthrax LF inh2 = Bacillus anthracis LF protease inhibitors, primary screen, biochemical, multiplex microsphere, MLPCN library; actives 0.12% (n = 360,000); Lethal factor (Bacillus anthracis), P15917; multiplex microsphere protease cleavage assay; inhibition, % at 10 µM; AID 588501, 2011; also: plate controls were buffer without enzyme for full effect and enzyme alone for no effect
Bead autofluor = compound fluorescence in toxin protease inhibitor counterscreen. compound autofluorescence counterscreen, microsphere flow cytometry; hits give high values. fluorescence intensity (test concentration not listed). actives 3.1% (n = 360,000). AID 624483; in the data active = fluorescence intensity above about 16000; inconclusive = no clear call, values can overlap the other calls
* marks the source's active call; other numbers are inactive results; i = inactive; ? = inconclusive; · = no result given. Rule as the data show it, unless noted: active = inhibition above about 30%; inconclusive = no clear call, values can overlap the other calls; inactive = below that.

SMILES	BoNT-A LC inh2	VHR inh abs	BoNT-F LC inh	MazF activator	Anthrax LF inh2	Bead autofluor
N#Cc1cc(S(=O)(=O)c2ccc(F)cc2)c(N)[nH]c1=O	0.7	-10.4	-2.1	-3.6	2.1	2635
O=C(NCc1ccc2c(c1)OCO2)c1cc(-c2cc(Cl)ccc2O)n[nH]1	-0.7	26.9	-9.8	1.0	-2.2	3682
S=C(NCCCN1CCOCC1)Nc1ccc(Cl)cc1Cl	-0.4	55.4*	-6.3	7.8	-0.8	2477
COc1ccc2nc(SCc3cnc(C)nc3N)[nH]c2c1	0.0	2.9	-0.9	5.3	-4.1	9117
COc1ccc(NS(=O)(=O)c2ccc(NS(=O)(=O)c3cccc(C(=O)O)c3)cc2)cc1	0.5	29.7	0.9	-5.4	0.4	5142
CN1C(=O)CC(N2CCC(c3nc4ccccc4s3)CC2)C1=O (stereo not given)	0.9	4.4	-8.4	2.5	1.4	4687
COc1cccc(C(=O)OCC(=O)c2ccc(Br)s2)c1	1.3	15.0	-2.8	-2.1	2.8	5828
Cc1cc(NC(=O)c2cnn3c(C(F)(F)F)cc(-c4ccccc4)nc23)no1	1.2	21.3	6.8	9.4	0.6	9195
Nc1nc(NCc2ccccc2)nc(Nc2cccc(F)c2)c1[N+](=O)[O-]	1.1	36.7	-0.3	10.1	-2.3	22824*
CC(C)Nc1oc(Cc2cccc3ccccc23)nc1C#N	?	8.4	1.1	-1.7	-3.7	24202*
CNC(=S)N(CCc1c(C)[nH]c2ccc(OC)cc12)Cc1ccco1	-0.9	56.9*	-35.3	-8.7	-9.5	3871
COc1ccc(OCc2cccc(C(=O)Nc3cc(C)on3)c2)cc1	1.2	13.2	1.8	-1.4	-0.6	22339*
CCOC(=O)c1ccc(NC(=O)N2CCN(S(C)(=O)=O)CC2)cc1	-3.4	-2.4	-5.9	5.2	-5.9	17414*
COc1cc(C2C(C#N)=C(N)Oc3cc(N(C)C)ccc32)cc2c1OCO2 (stereo not given)	1.3	16.7	-2.8	64.4*	-0.9	7806
CCN(CC)C(=O)CSc1nc2ccccc2c(=O)n1CC	-0.2	37.4	2.4	13.2	-0.2	2757
COc1cccc(C(=O)NC2=NCCS2)c1OC	?	22.7	-1.0	7.1	-7.4	19499*
CCOC(=O)Cc1csc(NC(=O)COc2ccc(C)cc2)n1	-0.7	20.4	-3.5	-0.5	0.0	4062
O=C(NCC12CC3CC(CC(C3)C1)C2)c1nn2cccnc2c1Cl	0.3	4.5	0.8	0.9	-3.7	16281*
Cc1ccc(S(=O)(=O)NNC(=S)Nc2c(Cl)cccc2Cl)cc1	-0.7	17.9	6.7	1.0	-4.4	6138
COc1ccc(S(=O)(=O)N2CCN(C(=O)c3c(C)nn(-c4ccccc4)c3C)CC2)cc1	0.3	·	-4.6	2.1	1.2	3441
COc1ccc(C2C(=O)N(CCc3ccccc3)CC(=O)N2C2CCCC2)cc1 (stereo not given)	-2.2	19.2	-0.3	-6.8	-1.1	23925*
Cc1cccc(N(C)S(=O)(=O)c2ccc3c(c2)NC(=O)CC(=O)N3)c1	0.2	11.6	-0.5	8.9	3.0	4510
COc1ccc(-c2nnn(CC(=O)NCCc3c[nH]c4ccccc34)n2)cc1OC	-2.1	18.6	-3.7	-1.6	-2.3	21211*
c1ccc(-c2nc(NCC3CCCO3)c3oc4ccccc4c3n2)cc1 (stereo not given)	?	47.0	-1.4	-6.2	-2.7	23676*
CCOC(=O)/C(=C/c1c[nH]c2ccccc12)NC(C)=O	1.5	18.6	4.2	3.7	-1.8	19612*
SMILES	BoNT-A LC inh2	VHR inh abs	BoNT-F LC inh	MazF activator	Anthrax LF inh2	Bead autofluor
CCOC(=O)c1c(S(=O)(=O)NCCc2ccco2)c(C)n(C)c1C	0.8	12.9	-0.8	14.3	-4.5	5022
O=C(O)C1CCN(c2ccc(S(=O)(=O)N3CCCCC3)cc2[N+](=O)[O-])CC1	-1.8	·	1.2	0.7	-0.8	6187
Cc1c2cnn(CC(=O)NCCCN3CCCCC3C)c(=O)c2c(C)n1Cc1ccccc1 (stereo not given)	0.8	21.2	-18.2	-12.5	-23.8	18388*
Cc1cc(NC(=O)CSc2nnc(-c3ccco3)n2Cc2ccccc2)no1	-1.2	4.2	-13.3	-7.2	3.5	3763
Cn1c(=O)cc(OCCCC(=O)Nc2ccccn2)c2ccccc21	1.1	33.8	-0.3	3.8	-2.2	22529*
CC1CCN(C(=O)C2CCCN(S(C)(=O)=O)C2)CC1 (stereo not given)	1.8	-3.2	-11.6	-2.8	-5.5	8844
O=C1CC(N2CCC(C(=O)N3CCCCC3)CC2)C(=O)N1 (stereo not given)	1.2	-5.1	8.7	-0.5	-0.6	4782
